# Measurements reported in PubChem BioAssay.
# The source made the active and inactive calls.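 How the source made its calls, unless noted: active means inhibition above 20% together with a positive visual image hit; inconclusive means visual image hit but inhibition not above 20%; inactive means no visual image hit.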
# Columns and labels:
# [1] = inhibitors of TNFa-induced NFkB p65 translocation, primary screen, imaging, HUVEC, MLSMR starter and 10KST1 sets (AID 438); details: HUVEC TNFa-induced p65 nuclear translocation; cell count: measured here: nuclei count (cytotoxicity indicator), at 2.08 µM; inhibition: at 2 µM, stronger effect = higher value, 0% TNFa-plus-vehicle, 100% no-TNFa wells;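 further: compound added about 3h40 before a 20 min TNFalpha stimulation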;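 on inhibition: signal is the nuclear over cytoplasmic p65 intensity ratio per well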
# [2] = inhibitors of mutant huntingtin aggregation, primary screen, imaging, exon1htt(103Q)mCFP cells, high-content imaging (AID 483;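 active means visual image review flags a hit and inhibition of aggregation exceeds 20%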;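 further: compound exposure lasted 3 days before fixation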;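 on nuclei count: percent of the per-plate median nuclei count of sample wells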); details: exon1htt(103Q)mCFP cell line, aggregate imaging, at 2 µM; inhibition of aggregation: stronger effect = higher value; nuclei count: measured here: cell count, toxicity
# [3] = inhibitors of E-selectin induction by TNFa, primary screen, imaging, HUVEC, immunofluorescence, MLSMR starter and 10KST1 sets (AID 487;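 active means visually confirmed hit in the image check and inhibition above 20%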;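 on inhibition: signal is fraction of cell area covered by stained E-selectin grains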;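 on nuclei count: 100% = median nuclei count of all wells on the same plate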); details: HUVEC TNFalpha-induced E-selectin immunofluorescence imaging, at 2 µM; inhibition: stronger effect = higher value; nuclei count: measured here: cell number, toxicity
# [4] = target: Voltage-gated potassium channel subunit beta-2 (Rattus norvegicus) (UniProt P62483); assay: KvBeta enzyme negative modulators, primary screen, biochemical, NADPH fluorescence (AID 622;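 active means fluorescence slope higher than the sample average by over 3 SD, cut at about -0.22 in these data, passing the limit was not always enough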;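 further: slope of raw intensity against log time taken from 70 to 1610 s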); details: recombinant KvBeta, 4-cyanobenzaldehyde reduction, at 10 µM, stronger effect = higher value
# Sequence of Voltage-gated potassium channel subunit beta-2 (Rattus norvegicus) (P62483 whole entry, looked up): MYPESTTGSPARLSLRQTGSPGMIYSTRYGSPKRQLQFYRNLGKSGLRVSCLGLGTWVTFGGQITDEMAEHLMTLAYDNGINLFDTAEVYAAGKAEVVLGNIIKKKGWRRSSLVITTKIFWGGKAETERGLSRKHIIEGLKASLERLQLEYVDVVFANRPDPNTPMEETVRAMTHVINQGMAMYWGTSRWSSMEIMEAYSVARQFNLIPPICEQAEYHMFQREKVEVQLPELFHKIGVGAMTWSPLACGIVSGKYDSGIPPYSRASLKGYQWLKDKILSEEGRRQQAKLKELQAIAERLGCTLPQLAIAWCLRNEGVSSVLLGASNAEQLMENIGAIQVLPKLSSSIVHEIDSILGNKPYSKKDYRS
# [5] = target: Voltage-gated potassium channel subunit beta-2 (Rattus norvegicus) (UniProt P62483); assay: KvBeta positive modulators, primary screen, biochemical, NADPH fluorescence (AID 623;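 active means NADPH fluorescence slope more negative than the mean of all samples by about 3 SD, 99.7% confidence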;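 further: fluorescence intensity change per second fitted from 20 to 320 s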); details: Recombinant KvBeta, NADPH fluorescence decrease slope, 10 min; at 10 µM; stronger effect = lower value
# [6] = target: Alpha-2C adrenergic receptor (Homo sapiens) (UniProt P18825); assay: modulators of alpha2C/GIRK thallium flux, primary screen, cell-based, HEK293 alpha2C/GIRK1/2 (AID 624;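 active means fluorescence slope after compound addition differing from the mean of all screened samples at 99.7% confidence, in either direction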;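 further: slope of fluorescence ratio to pre-addition baseline per second over 15 to 24 s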); details: thallium flux BTC fluorescence, at 10 µM, actives lie on both sides
# Sequence of Alpha-2C adrenergic receptor (Homo sapiens) (P18825 whole entry, looked up): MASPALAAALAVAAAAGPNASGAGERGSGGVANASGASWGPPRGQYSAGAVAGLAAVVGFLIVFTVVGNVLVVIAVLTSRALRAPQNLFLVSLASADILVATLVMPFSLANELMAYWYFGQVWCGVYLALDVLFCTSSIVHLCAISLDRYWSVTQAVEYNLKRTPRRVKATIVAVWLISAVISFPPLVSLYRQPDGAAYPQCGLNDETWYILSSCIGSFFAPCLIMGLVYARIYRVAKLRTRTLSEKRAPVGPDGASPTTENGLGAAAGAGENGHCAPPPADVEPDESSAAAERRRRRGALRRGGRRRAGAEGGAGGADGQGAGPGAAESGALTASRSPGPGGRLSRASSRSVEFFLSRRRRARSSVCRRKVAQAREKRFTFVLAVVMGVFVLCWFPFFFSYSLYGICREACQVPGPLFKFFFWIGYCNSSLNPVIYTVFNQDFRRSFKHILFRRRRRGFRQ
# [7] = inhibitors of Sendai virus-induced IRF3 signaling, primary screen, TLR/RLR signaling modifier project, cell-based, Sendai virus stimulus, luciferase, 10K MLSCN set (AID 602276;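 active means inhibition at or above 50% at 10 µM; inactive means inhibition below 50%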;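 further: firefly luciferase from ISG56 promoter only with Renilla not read in this screen; 0% = Sendai virus plus DMSO and 100% = medium plus DMSO without virus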); details: HEK293 RL24 IRF3 luciferase reporter, at 10 µM, stronger effect = higher value
# [8] = inhibitors of poly I:C-induced TLR3 signaling, primary screen, cell-based, poly I:C stimulus, luciferase, 10K MLSCN set (AID 602277;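 active means inhibition of the reporter signal at or above 50%; inactive means inhibition below 50%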); details: HEK293-TLR3 RL24 IRF3 luciferase reporter, at 10 µM, stronger effect = higher value
SMILES,cell count [1],inhibition [1],inhibition of aggregation [2],nuclei count [2],inhibition [3],nuclei count [3],fluorescence slope [4],NADPH fluorescence slope [5],slope [6],inhibition [7],inhibition [8]
Cc1cccc(OCCCC(=O)O)c1,438,1.4% (inactive),-12.7% (inactive),101%,-57.9% (inactive),116%,-0.584 (inactive),-3.6e-05 (inactive),0.00464 (inactive),-5.29% (inactive),8.09% (inactive)
CCOC(=O)CSc1nnc(Cn2nnc(-c3ccccc3)n2)n1CC,415,-0.8% (inactive),5.4% (inactive),109%,-34.4% (inactive),164%,-0.402 (inactive),2.4e-05 (inactive),0.006 (inactive),15.9% (inactive),21.4% (inactive)
Oc1ccc(Cl)cc1-c1cc(-c2ccccc2)n[nH]1,524,-11.4% (inactive),26.3% (inactive),81.5%,-6.5% (inactive),80.2%,-0.557 (inactive),-1.3e-05 (inactive),0.00732 (inactive),-23.7% (inactive),-37% (inactive)
O=C(Nc1nnc(-c2ccc(Cl)cc2)o1)C1CCCCC1,673,1.8% (inactive),18.6% (inactive),96.8%,-21.5% (inactive),115%,-0.443 (inactive),-6.8e-05 (inactive),0.00624 (inactive),6.6% (inactive),3.98% (inactive)
Cc1nc2cc(Cl)ccc2n1CCO,404,6.1% (inactive),-6.3% (inactive),104%,15.4% (inactive),115%,-0.565 (inactive),-1.6e-05 (inactive),0.00492 (inactive),17% (inactive),21.6% (inactive)
C/C(N)=C(/C#N)C(=O)COC(=O)CCSc1ccccc1,422,3.1% (inactive),7.6% (inactive),117%,-20.4% (inactive),107%,-0.464 (inactive),-6.7e-05 (inactive),0.00505 (inactive),13.7% (inactive),-9.84% (inactive)
CCOc1cc(C(=O)NCc2nnc(SCC(=O)OC)n2C)cc(OCC)c1OCC,291,10% (inactive),17% (inactive),55.3%,1.2% (inactive),101%,-0.337 (inactive),-1.2e-05 (inactive),0.00327 (inactive),10.7% (inactive),16% (inactive)
O=S(=O)(Nc1nc2ccccc2nc1NCc1ccco1)c1ccc(Cl)cc1,481,0.9% (inactive),4.8% (inactive),101%,8.2% (inactive),129%,-0.448 (inactive),-6.1e-05 (inactive),0.00347 (inactive),19.4% (inactive),18.7% (inactive)
N#Cc1c(N)nc2c(c1-c1ccncc1)CCCCC2,658,3.9% (inactive),0% (inactive),106%,4.5% (inactive),103%,-0.577 (inactive),-5.4e-05 (inactive),0.00353 (inactive),12.7% (inactive),12.3% (inactive)
C=CCn1c(C)cc(C(=O)CSc2nc3ccccc3o2)c1C,615,-8.9% (inactive),-16.3% (inactive),105%,-58.1% (inactive),104%,-0.595 (inactive),-5.9e-05 (inactive),0.00586 (inactive),-26.5% (inactive),-136% (inactive)
Cc1cn2c(-c3ccc(Cl)cc3)nnc2s1,752,-1.6% (inactive),17.6% (inactive),98%,-81% (inactive),109%,-0.563 (inactive),-4.1e-05 (inactive),0.00702 (inactive),6.2% (inactive),12.3% (inactive)
CCOc1ccc(NC(=O)c2ccc3c(c2)N(Cc2ccc(F)cc2)C(=O)CS3=O)cc1 (centres undefined),659,0% (inactive),-4.8% (inactive),105%,-25.6% (inactive),113%,-0.551 (inactive),-2.5e-05 (inactive),0.00664 (inactive),5.6% (inactive),-7.02% (inactive)
Cc1ccc(-c2nnn(CC(=O)N(Cc3ccco3)C(C(=O)NC(C)(C)C)c3cccs3)n2)o1 (centres undefined),643,3.5% (inactive),4.8% (inactive),85.8%,-43.9% (inactive),117%,-0.595 (inactive),-7.2e-05 (inactive),0.00341 (inactive),9.52% (inactive),12.3% (inactive)
Cn1c(SCC(=O)O)nnc1C1CCCCC1,396,1.6% (inactive),-3.7% (inactive),99.2%,-65.8% (inactive),105%,-0.515 (inactive),-8.3e-06 (inactive),0.0074 (inactive),-46.6% (inactive),-23.7% (inactive)
CCOc1ccc(NC(=O)C2CC(=O)N(CC)C(=Nc3ccc4c(c3)OCO4)S2)cc1 (centres undefined),356,-6.2% (inactive),12.9% (inactive),81.1%,-125% (inactive),113%,-0.358 (inactive),-6.3e-05 (inactive),0.00411 (inactive),-1.73% (inactive),1.26% (inactive)
CCOC(=O)c1c(N)sc(C(=O)N2CCOCC2)c1C,314,-11.5% (inactive),12.2% (inactive),103%,-10.6% (inactive),119%,-0.345 (inactive),2.6e-05 (inactive),0.00763 (inactive),16.8% (inactive),18.1% (inactive)
COC(=O)c1ccccc1NC(=O)C1CC(=O)N(c2ccc(F)cc2)C1 (centres undefined),321,6.5% (inactive),-18.4% (inactive),115%,-16.8% (inactive),134%,-0.604 (inactive),-3.1e-05 (inactive),0.00375 (inactive),14.7% (inactive),5.83% (inactive)
CCOc1ccc(-c2nnn(CCC(=O)O)n2)cc1OC,429,6.5% (inactive),15.2% (inactive),64.5%,-108% (inactive),118%,-0.612 (inactive),1.3e-05 (inactive),0.00471 (inactive),18.1% (inactive),9.91% (inactive)
Nn1c(SCC(=O)NC2CCCCC2)nnc1C1CC1,433,-28.7% (inactive),7.4% (inactive),95.6%,-36.9% (inactive),117%,-0.466 (inactive),4.6e-05 (inactive),0.00622 (inactive),4.49% (inactive),16.1% (inactive)
